Only some compounds are listed: those with a hit (about 14% of all), similar ones and a draw of the others.
AID923: qHTS Assay for Allosteric/Competitive Inhibitors of Caspase-1: Spectroscopic Profiling in AFC Spectral Region; compound fluorescence, AFC spectral region (405/520 nm); Potency, µM (series often up to 57.5 µM), most hits filed as activators; hit rate 1.1% among 75,000
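Titrations up to 57 uM read every 20 sec for 3 min (405/520 nm) with 50 nM caspase 1 and 5 uM Ac-WEHD-AFC, pH 7.5 HEPES buffer. Fluorescence-vs-time intercept gave baseline, scaled against on-plate AFC standard.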
A350 fluor: A350 region autofluorescence; Compound autofluorescence, 340/450 nm, Alexa 350 dye-equivalents; stronger effect = higher value; max dye-equivalent concentration, M; hit rate 11% among 59,000; in the data active = max dye-equivalent concentration above about 10 nM; inconclusive = mostly about 1.1 nM to 9.6 nM
HSD17B inhib: blocks hydroxysteroid 17-beta dehydrogenase activity; Potency, µM (top dose mostly 57.1 µM), hits mostly inhibitors; Q99714; AID 893; recombinant HSD17B10, NADH fluorescence kinetic; hit rate 7.6% among 75,000;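 note: the protocol describes HADH2 (HSD17B10) and not the HSD17B4 of the title; nearly all actives have a fitted effect of over 70% in size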
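Activity followed as NADH fluorescence increase (ex 360, em 450 nm) every 30 seconds for 4 min, using final 90 uM beta-hydroxybutyryl CoA and 1 mM NAD+. Recombinant His-tagged enzyme, 20 nM, pH 9.0 Tris buffer, 15 min compound preincubation.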
HADH2 inh: HADH2 (human) dehydrogenase inhibition; hit rate 3.4% among 73,000; Potency, µM (top dose mostly 57.1 µM), hits mostly inhibitors; recombinant HADH2, NADH fluorescence, beta-hydroxybutyryl-CoA; AID 886; note: nearly all actives have a fitted effect of over 60% in size
Target sequence (Q99714 whole entry, looked up, one chain of several): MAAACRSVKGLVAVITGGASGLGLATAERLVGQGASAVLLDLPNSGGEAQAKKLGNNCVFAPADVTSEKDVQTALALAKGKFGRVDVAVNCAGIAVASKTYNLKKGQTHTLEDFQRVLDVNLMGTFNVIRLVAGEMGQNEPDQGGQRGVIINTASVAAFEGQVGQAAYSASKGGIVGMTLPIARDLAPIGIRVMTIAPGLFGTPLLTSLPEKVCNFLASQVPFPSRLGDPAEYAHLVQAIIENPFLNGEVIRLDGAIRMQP
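Buffer 100 mM Tris-HCl pH 9.0/0.01% Tween-20; HADH2 20 nM; NAD+ 1 mM; beta-hydroxybutyryl-CoA 90 uM (all final). 15 min cpd preincubation, RT.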
CRE-bla Fsk: alters forskolin-stimulated CRE reporter signaling in CHO cells. hit rate 2.5% among 71,000. Potency, µM (series often up to 38.2 µM), hits mostly activators. AID 662. CHO CRE-bla reporter (cAMP response element driving beta-lactamase), forskolin EC10, beta-lactamase ratio; active = well fitted activation curve with a large enough effect in the signal ratio, with a control signal flat, not every such curve was filed as active; inconclusive = small, poorly fitted or top-dose-only effect, or effect the other way, or a change in a side signal; the % refers to the signal ratio
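The 460nm/530nm emission ratio after CCF4 loading defined %Activity, from which AC50 values were obtained. CRE-bla CHO cells received compound dilution series together with an EC10 level of NKH 477 for 3 hours at 37 degrees Celsius.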
4-MU autofl: compounds fluorescent in 4-MU spectral region. compound autofluorescence, 340/450 nm, 4-MU equivalents; stronger effect = higher value. max dye-equivalent concentration, M. hit rate 11% among 59,000; in the data active = max dye-equivalent concentration above about 10 nM; inconclusive = mostly about 1.1 nM to 9.6 nM
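Compounds in 100 mM Tris, pH 8.0, incubated 15 min at room temperature, then fluorescence read at 340 nm excitation/450 nm emission. Signal converted to 4-MU dye-equivalent concentration using an on-plate six-point 4-MU standard curve.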
A number is an active result; 0 = inactive; ? = inconclusive; - = not tested or not shown; [ ] = another dose, or the depositor's remark. Unless noted, calls come from the whole dose curve; as a rule, active = well fitted curve in the direction sought with a large enough effect; inconclusive = small, poorly fitted or top-dose-only effect, or another doubt; inactive = no such curve, though single readings can be large; an effect the other way counts as inactive or inconclusive.

SMILES	AID923	A350 fluor	HSD17B inhib	HADH2 inh	CRE-bla Fsk	4-MU autofl
CCN(CC)CCCNC(=O)c1ccc(Cc2nc3ccccc3[nH]2)cc1	0	-	0	0	-	-
COC(=O)C1=C(C)NC2=C(C(=O)CCC2)C1c1cccs1 (stereo unspecified)	0	2.8e-07M	32µM	0	0	2.5e-07M
N#CC1=C2SCN(c3ccc(F)cc3)CN2C(=O)CC1c1cccc(F)c1 (stereo unspecified)	0	-	?	1.6µM	0	-
Cc1cc(C)nc(N(C#N)S(=O)(=O)c2ccccc2Cl)n1	-	1.8e-08M	-	-	-	1.6e-08M
Cc1ccccc1N(CC(=O)NCC1CCCO1)C(=O)C1(C)CC(=O)N=C2C=CC=CN21 (stereo unspecified)	0	1.18e-06M	25.1µM	?	0	7.5e-07M
Cc1csc(NC(=O)CCC(=O)N(CC(=O)NC2CCCC2)Cc2ccco2)n1	0	0	0	0	0	0
O=C(O)c1c(-c2nccc3ccccc23)[nH]c(-c2ccccc2)c1S(=O)(=O)O	0[11.5 µM]	4.5e-08M	0[11.4 µM]	0[11.4 µM]	0[7.6 µM]	4.2e-08M
CCOC(=O)c1ccc(N2CSC3=C(C#N)C(c4cccs4)CC(=O)N3C2)cc1 (stereo unspecified)	0	-	0	5µM	0	-
CCOC(=O)N1CCN(C(=O)Cn2ncc3ccccc32)CC1	0	-	?	0	0	-
Cc1ccc(OCCn2c(C)c(/C=N/n3cnnc3)c3ccccc32)cc1	0	-	0	0	1.58µM	-
CC1=CC(c2ccccc2)n2nc(N3C(=O)c4ccccc4C3=O)nc2N1 (stereo unspecified)	0	?	0	0	?	?
Cc1cc(F)c(F)c(C(=O)N2CCN(C)CC2)c1Cl	0	-	0	0	0	-
O=C(NCc1ccc(F)cc1)N[C@@H](Cc1ccccc1)C(=O)O	0	0	0	0	?	0
Cc1cnc(CNc2ccnc(-c3ccccc3C(F)(F)F)n2)cn1	0	0	0	0	0	0
COc1cc(NC(=O)C2CCCCC2)c(OC)cc1NC(=O)CCC(=O)NCc1ccco1	0	0	0	0	0	0
C[N+](C)(C)CCN(Cc1cccs1)c1ccccn1	0[11.5 µM]	1.9e-08M	0[11.4 µM]	0[11.4 µM]	0[7.6 µM]	1.6e-08M
Cc1nnc(SCCn2c(N3CCN(C)CC3)nc3c2c(=O)n(C)c(=O)n3C)s1	0	0	0	0	0	0
CC1(C(=O)NC2CCCC2)CCC(=O)N1CCC1=CCCCC1 (stereo unspecified)	0	0	0	0	0	0
O=C(CSc1nc2c(c(=O)n1-c1ccc(Cl)cc1)SCC2)Nc1ccc2c(c1)OCCO2	0	-	0	0	?	-
CCC(C)(C)NC(=O)C1CCN(c2nc(C)cc(C)n2)CC1	0	0	?	0	0	0
Cc1ccc(C)c2[nH]c(=O)c(CN(Cc3ccc4c(c3)OCO4)Cc3nnnn3Cc3ccco3)cc12	0	?	25.1µM	0	0	?
CC(=O)OC1CC(OC(C)=O)[C@]2(C)C(CC(OC(C)=O)[C@@]3(C)C4=CC(=O)OC(c5ccoc5)[C@]4(C)CCC32)C1(C)C (stereo partly specified)	0	-	0	-	-	-
COc1cc(C(c2nnnn2C2CCCC2)N2CCc3ccccc3C2)ccc1O (stereo unspecified)	0	0	0	0	0	0
c1ccc2c(c1)nc(NCC1CCCO1)c1nnnn12 (stereo unspecified)	0	-	25µM	?	?	-
O=c1c2cccc3c2c(nn1CN1CCOCC1)-c1ccccc1-3	0	1.3e-08M	?	0	13µM	1.3e-08M
SMILES	AID923	A350 fluor	HSD17B inhib	HADH2 inh	CRE-bla Fsk	4-MU autofl
c1ccc(CN2COc3c(ccc4c5c(ccc34)CN(Cc3ccccc3)CO5)C2)cc1	0[11.5 µM]	0	0[11.4 µM]	0[11.4 µM]	0[7.6 µM]	0
COC(=O)[C@@H]1C[C@@]2(O)[C@H](O)[C@H](O)[C@H](O)C[C@H]2N1Cc1c(F)cccc1Cl	0	-	0	-	-	-
CCOc1ccccc1C(=O)Nc1nncs1	0	0	0	0	13µM	0
CCC1=C2CC[C@H]3C(=O)N(C)C(=O)[C@H]3[C@H]2[C@@]2(C)C(=O)N(CC3CC3)C(=O)N2C1=O	0	-	0	-	-	-
O=C(O)/C=C\c1c2ccc(=O)c(O)c-2oc2c(O)c(O)ccc12	0[11.5 µM]	0	0.79µM	1µM	0[7.6 µM]	0
O=C1c2ccccc2-c2nc3ncnn3c(-c3ccccc3Cl)c21	0	-	0	0	13µM	-
CCCc1cc(=O)oc2cc(C)c(CN3CCCC3)c(O)c12	0	?	16µM	25µM	0	0
CCOC(=O)c1sc(=NC(=O)c2ccc(S(=O)(=O)N3CC(C)OC(C)C3)cc2)n(C)c1C (stereo unspecified)	0	2.17e-07M	0	1µM	0	2.36e-07M
C=CCN1CCc2cc(O)c(O)cc2[C@H](c2ccccc2)C1	0	0	32µM	?	?	0
CCN(CC)CCOC(=O)c1cc(Cl)c(N)cc1OC	0	3.12e-08M	0	0	0	3.55e-08M
CCOC(=O)N1CCC(NC(=O)CCc2nc(-c3ccccc3F)no2)CC1	0	0	0	0	0	0
C#C[C@@]1(O)CC[C@@H]2[C@@H]3CCC4=CC(=O)CC[C@@H]4[C@H]3CC[C@]21C	0	4.3e-07M	0	0	0	4.75e-07M
Cn1c(=O)c2c(nc(N3CCCCCC3)n2CC(=O)c2ccccc2)n(C)c1=O	0	0	0	0	0	0
O=c1cc(CN2CCc3ccccc32)nc2sccn12	0	?	0	0	0	?
CNC(=O)c1cc2c(cn1)[nH]c1ccccc12	0	2.79e-07M	31.6µM	?	?	2.99e-07M
CCOC(=O)C1CCCN(CC(=O)/C=C2/N(C)c3ccccc3C2(C)C)C1 (stereo unspecified)	0	1.07e-07M	0	0	0	1.15e-07M
Oc1ccc(C(c2nnnn2C2CCCC2)N2CCc3ccccc3C2)cc1 (stereo unspecified)	0	0	32µM	?	?	0
O=C1CC(NCc2ccncc2)C(=O)N1c1ccc(Cl)cc1 (stereo unspecified)	-	0	-	-	-	0
COC(=O)N1CCC2(CC1)CN(C(=O)Nc1ccccc1)C2	0	0	0	0	0	0
Cc1ccc2c(c1)C(N1CCCC1=O)CC(c1ccco1)N2 (stereo unspecified)	0	5.7e-08M	?	0	0	5.3e-08M
Cc1cccc(C)c1N1C(=O)c2ccccc2C1=O	0	-	0	0	0	-
N#Cc1cnc(SCC(=O)Nc2ccccc2C(F)(F)F)nc1N	0	1.06e-08M	0	0	?	1.01e-08M
COc1ccc(CNC(=O)c2cnn3c(C(F)F)cc(C)nc23)cc1OC	0	-	0	0	?	-
